Among the data in PubChem BioAssay (Tox21) are Potency and activity change, negative = cytotoxicity values, retold here.

Records with an inconclusive call do not appear. A call without a number means that no potency is given here. Values without a mark were called inactive. Calls of active or inactive are those of the source. The call rests on the fitted dose curve; in most records, active means well fitted cell-killing curve with a large enough effect in the repeat runs; inconclusive means weak or mixed curves, or effect the other way; inactive means flat fitted curve, though single readings scatter.

This test in a line: Human pregnane X receptor (PXR) small molecule agonists, qHTS cell viability counter screen (AID 1346977). Further: nearly all actives have a fitted effect of over 50% in size. The settings on record: PXR-Luc HepG2 viability, CellTiter-Fluor, 24 h; series mostly up to 92.4 µM. The text has this:
U.S. Tox21 Program National Center for Advancing Translational Sciences [NCATS] NIH Chemical Genomics Center [NCGC] U.S. Environmental Protection Agency [EPA] National Institutes of Environmental Health Sciences [NIEHS] National Toxicology Program [NTP] U.S. Food and Drug Administration [FDA] Tox21 Assay Overview: The human pregnane X receptor (hPXR) regulates the expression of several drug metabolizing enzymes and induction of these proteins is a major mechanism for developing drug resistance in cancer. One such key enzyme catalyzing the drug metabolism is cytochrome P450 3A4 (CYP3A4). Changes in CYP3A4 expression affect drug metabolism, thereby reducing the therapeutic efficacy and altering toxicological response to a drug and which finally causes adverse drug interaction. To screen Tox21 libraries for compounds that activate hPXR-mediated CYP3A4 gene expression, PXR-Luc HepG2 cells were used. Also cytotoxicity of the compounds was tested in parallel by measuring the cell viability using CellTiter-Fluor assay system in the same wells.
Tox21 Assay Protocol Summary: PXR-Luc HepG2 cells were dispensed at 2,000 per well in 5uL of assay medium containing 5% charcoal-stripped FBS into white solid bottom 1536-well plates (Corning Life Sciences, Corning, NY) using a Multidrop Combi (Thermo Scientific, Waltham, MA) dispenser. The assay plates were incubated at 37 C and 5% CO2 for 5hr, and then 23nL of compounds dissolved in DMSO and positive control were transferred using a Pintool station (Wako, San Diego, CA). The assay plates were incubated at 37C and 5% CO2 for 24hr. For cytotoxicity read, after 23hr incubation at 37C, 1uL CellTiter-Fluor reagent (Promega Corporation, Madison, WI) was added to each well of the assay plates using Flying Reagent Dispenser (FRD, Aurora Discovery, San Diego, CA). After 1hr incubation at 37C and 5% CO2, the fluorescence signal was quantified using a ViewLux plate reader (PerkinElmer, Shelton, CT).
(In general: qHTS replaces the single test concentration by a dilution series.)
As to `CCCCC(CC)COC(=O)c1ccccc1O` (stereo not given), the Potency entry is “inactive”.
In the case of `CN(C)CCCNCCCN(C)C`, the Potency entry was “inactive”.
On to `CCCCCSCCCCC`, for which the Potency result was “inactive”.
As to `NS(=O)(=O)c1ccccc1Cl`, the Potency entry was “inactive”.
The same measure, in the same setting: in the case of `O=C(O)CCCc1ccccc1` it was “inactive”; in that of `O=c1cc(CO)occ1O`, “inactive”.
Still for that read-out and setting: next, `CCCCNC(=O)NCCCC`: “inactive”; `CCCCCCOC(=O)CCCCC(=O)OCCCCCC`: “inactive”.
The same measure, in the same setting: in the case of `CCOC(=O)c1c(C)n(C)c2ccc(O)cc12` it was “inactive”.
`CCCCOCCOCCOCCCC`: the Potency entry was “inactive”.
On the same count and under the same terms, in the case of `O=C(CCCN1CCN(c2ccccn2)CC1)c1ccc(F)cc1` it was “inactive”.
Take `C[C@](N)(Cc1ccc(O)cc1)C(=O)O`: the activity change, negative = cytotoxicity was -1.21% [at 8.39 µM].
As for `O=Cc1cccc([N+](=O)[O-])c1`, the Potency result is “inactive”.
Same read-out and setting: in the case of `CC(C)(c1ccc(O)cc1)c1ccc(O)cc1` it was “inactive”; in that of `CCC(=O)OC(C)c1ccccc1` (stereo not given), “inactive”.
With `COc1ccc2c(c1)CCCC2=O`, the Potency entry is “inactive”.
Still for that read-out and setting: in the case of `CCCC(=O)O[C@]1(C(=O)CO)CC[C@H]2[C@@H]3CCC4=CC(=O)CC[C@]4(C)[C@H]3[C@@H](O)C[C@@]21C` it was “inactive”.
Still for that read-out and setting: next, `CCn1nc(C(=O)O)c(=O)c2cc3c(cc21)OCO3`: “inactive”.
Same read-out and setting: next, `O=c1cc(-c2ccccc2)oc2ccccc12`: “inactive”; `COc1ccc2c(c1)c(CC(=O)OCC(=O)O)c(C)n2C(=O)c1ccc(Cl)cc1`: “inactive”.
For the molecule `CC1(C)CO[C@@H](CC(=O)O)CN1`, the Potency result was “inactive”.
Still for that read-out and setting: in the case of `Cn1c(N)c(N=O)c(=O)n(C)c1=O` it was “inactive”.
The same measure, in the same setting: in the case of `CN1CC(=O)NC1=N` it was “inactive”; in that of `COC(=O)[C@@H](N)Cc1ccc(O)c(O)c1`, “inactive”; in that of `COc1nc(N)nc2c1ncn2[C@@H]1O[C@H](CO)[C@@H](O)[C@@H]1O`, “inactive”.
For `CC(=O)N(CC(O)CO)c1c(I)c(C(=O)NCCO)c(I)c(C(=O)NCC(O)CO)c1I` (stereo not given), the Potency entry is “inactive”.
The same measure, in the same setting: next, `CN1N=C(C(N)=O)CCC1=O`: “inactive”; `COC(=O)c1c(Cl)c(Cl)c(C(=O)OC)c(Cl)c1Cl`: “inactive”; `Oc1ccc(C2CNCCc3c2cc(O)c(O)c3Cl)cc1` (stereo not given): “inactive”.
Turning to `C=C(C)CS(=O)(=O)O`, the Potency entry was “inactive”.
`Nc1nc2c(ncn2COC(CO)CO)c(=O)[nH]1`: the Potency result is “inactive”.
Still for that read-out and setting: next, `CO[Si](CCCOCC1CO1)(OC)OC` (stereo not given): “inactive”; `CCO[Si](CCC1CCC2OC2C1)(OCC)OCC` (stereo not given): “inactive”.
On the same count and under the same terms, next, `O=c1[nH]c(=O)n([C@H]2C[C@H](O)[C@@H](CO)O2)cc1I`: “inactive”; `CCOC(=O)c1ccc(C)cc1`: “inactive”.
The same measure, in the same setting: next, `NS(=O)(=O)c1cc(C(=O)NN2C[C@H]3[C@H]4CCC(C4)[C@H]3C2)ccc1Cl`: “inactive”; `CC(C)(CC(=O)O)C(=O)O`: “inactive”; `CCn1ccnc1CC1COc2ccccc2O1` (stereo not given): “inactive”.
As for `C=C1CC[C@H]2C[C@@H]1C2(C)C`, the Potency entry is “inactive”.
As to `NS(=O)(=O)c1cc2c(cc1Cl)NC(C1CC3C=CC1C3)NS2(=O)=O` (stereo not given), the Potency result is “inactive”.
